Assay outcomes: PubChem BioAssay, Broad Institute
Only a selection was taken, and hits are over-represented in it overall.
ERAP1 inh: ERAP1 (human) enzyme inhibition; Q9NZ08; recombinant ERAP1, Leu-AMC fluorescence, 60 min; inhibition, % at 10.7 µM; 340,000 tested, 0.15% active;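 active means mean replicate inhibition of at least 30%, or all replicates individually reaching that 30% level; inactive means mean below 30% and not every replicate reaching it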
ERp5 inh: ERp5 (human) disulfide isomerase inhibition; Q15084; ERp5 insulin aggregation, absorbance 650 nm, 90 min; inhibition, % at 9.99 µM; 350,000 tested, 0.05% active; AID 651711;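 active means mean replicate inhibition above about 25%, with every replicate also reaching it, limit read from the data, passing the limit was not always enough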
Target sequence (Q15084 whole entry, looked up): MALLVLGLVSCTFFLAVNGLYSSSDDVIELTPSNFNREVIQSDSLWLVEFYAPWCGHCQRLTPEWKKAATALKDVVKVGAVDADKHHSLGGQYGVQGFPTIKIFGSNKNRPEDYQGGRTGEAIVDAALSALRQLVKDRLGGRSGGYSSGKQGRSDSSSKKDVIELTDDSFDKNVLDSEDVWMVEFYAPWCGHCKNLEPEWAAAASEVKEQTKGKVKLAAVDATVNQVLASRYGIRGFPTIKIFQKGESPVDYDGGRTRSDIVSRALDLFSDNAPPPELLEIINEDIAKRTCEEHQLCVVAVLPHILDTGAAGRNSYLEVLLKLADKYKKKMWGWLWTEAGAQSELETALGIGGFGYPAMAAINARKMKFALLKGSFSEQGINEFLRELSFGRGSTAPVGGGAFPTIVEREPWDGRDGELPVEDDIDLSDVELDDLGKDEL
SIRT5 inh: sirtuin-5 (human) deacylase inhibition. Q9NXA8. 330,000 tested, 1.1% active. AID 652115. inhibition, % at 15 µM. Purified SirT5, succinyl-peptide AMC, trypsin-coupled fluorescence; in the data active means inhibition above about 15%
PDI inh: inhibitors of human protein disulfide isomerase; inhibition, % at 10 µM; 350,000 tested, 0.052% active; PDI insulin aggregation turbidity, A650, 90 min;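 active means mean inhibition across replicates of 30% or more, whatever share of single replicates reach that level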
HDAC3 inh: inhibitors of human histone deacetylase 3; O15379; recombinant HDAC3, fluorogenic peptide/trypsin coupled, fluorescence; inhibition, % at 8.3 µM; 320,000 tested, 0.15% active; AID 2718; in the data active means inhibition above about 26%, passing the limit was not always enough
Each line names hits and unclear results; the compound was inactive in the other large screens; ! = repeats disagree.

O=C(NCc1ccc(Cl)cc1)c1ccc2c(=O)n(CC3CCCO3)c(=S)[nH]c2c1 (stereo not drawn)	SIRT5 inh 16
COc1ccc(S(=O)(=O)Nc2ccc3c(c2)C(=O)N([C@H](C)CO)C[C@@H](C)[C@H](CN(C)C(=O)Nc2ccccc2)O3)cc1	none (no result: PDI inh, HDAC3 inh)
CCCNC(=O)N1CC2(CN(Cc3ccc(F)cc3)C2)c2c([nH]c3cc(OC)ccc23)[C@H]1CO	none (no result: PDI inh, HDAC3 inh)
CCOC(=O)c1ccc(S(=O)(=O)NC2CCC(C)CC2)cc1 (stereo not drawn)	SIRT5 inh 21
C[C@@H]1CN([C@H](C)CO)C(=O)Cc2cc(NC(=O)Cc3cn(C)c4ccccc34)ccc2O[C@@H]1CN(C)S(=O)(=O)c1cccs1	none (no result: PDI inh, HDAC3 inh)
C/C=C/c1ccc([C@H]2[C@@H](CO)N(C(=O)CC)[C@@H]2CN(C)C(=O)NC(C)C)cc1	SIRT5 inh 18 (no result: PDI inh, HDAC3 inh)
CCC(=O)Nc1ccc2c(c1)OC[C@H](C)N(Cc1nccs1)C[C@@H](C)[C@@H](OC)CN(C)C2=O	none (no result: PDI inh, HDAC3 inh)
CCN(C[C@@H]1[C@@H](c2ccccc2)[C@@H](CO)N1C(=O)C1CC1)C(=O)NC1CCCC1	none (no result: PDI inh, HDAC3 inh)
CCSc1nnc([C@H](Cc2c[nH]c3ccccc23)NC(=O)OC(C)(C)C)o1	PDI inh 49 (no result: ERAP1 inh, ERp5 inh, SIRT5 inh)
Cc1noc(C)c1NC(=O)N[C@H]1C=C[C@H](CC(=O)Nc2ccccc2)O[C@@H]1CO	none (no result: PDI inh, HDAC3 inh)
C[C@@H]1CCCCO[C@H](CN(C)Cc2ccc(C(F)(F)F)cc2)[C@@H](C)CN([C@@H](C)CO)C(=O)c2cc(NS(=O)(=O)c3ccc(Cl)cc3)ccc2O1	none (no result: PDI inh, HDAC3 inh)
CC(C)C#Cc1cnc2c(c1)C(=O)N([C@H](C)CO)C[C@H](C)[C@H](CN(C)S(=O)(=O)c1cn(C)cn1)O2	none (no result: PDI inh, HDAC3 inh)
COc1ccc(S(=O)(=O)N(C)C[C@@H]2Oc3ccc(NC(=O)Cc4ccccc4)cc3C(=O)N([C@@H](C)CO)C[C@@H]2C)cc1	none (no result: PDI inh, HDAC3 inh)
O=S(=O)(c1ccccc1)N1N=C(c2ccc(O)cc2)CC1c1ccco1 (stereo not drawn)	PDI inh 38.2
CCC(=O)N(C)C[C@@H]1Oc2cc(C#CC3CC3)ccc2S(=O)(=O)N([C@H](C)CO)C[C@@H]1C	none (no result: PDI inh, HDAC3 inh)
O=C(c1cccc(F)c1)N1CCCC(C(=O)N2CCCCC2)C1 (stereo not drawn)	SIRT5 inh 22
COc1ccc(S(=O)(=O)N(C)C[C@@H]2OCCCC[C@@H](C)Oc3ccc(NC(=O)Nc4ccc(C(F)(F)F)cc4)cc3C(=O)N([C@@H](C)CO)C[C@@H]2C)cc1	SIRT5 inh 28 (no result: PDI inh, HDAC3 inh)
C[C@@H]1CN([C@@H](C)CO)C(=O)Cc2cc(NC(=O)c3ccncc3)ccc2O[C@@H]1CN(C)CC1CC1	none (no result: PDI inh, HDAC3 inh)
COc1ccc(CN(C)C[C@H]2OCCCC[C@@H](C)Oc3ccc(NC(=O)Nc4ccc(F)cc4)cc3C(=O)N([C@@H](C)CO)C[C@@H]2C)cc1	SIRT5 inh 100 (no result: PDI inh, HDAC3 inh)
Cc1ccc(CNC(=O)N[C@@H](Cc2ccccc2)C(=O)O)cc1	SIRT5 inh 17
CN1CCN(C(=O)C2CCN(c3ncc(C(F)(F)F)cc3Cl)CC2)CC1	SIRT5 inh 37
COc1ccc2c3c(n(C)c2c1)[C@H](CO)N(Cc1ccc2c(c1)OCO2)CC31CN(C(=O)c2ccc3c(c2)OCO3)C1	none (no result: PDI inh, HDAC3 inh)
C[C@@H]1CN([C@@H](C)CO)C(=O)c2cc(NS(=O)(=O)c3ccc(F)cc3)ccc2O[C@@H](C)CCCCO[C@H]1CN(C)Cc1ccc(C(F)(F)F)cc1	SIRT5 inh 28 (no result: PDI inh, HDAC3 inh)
CCOc1ccc(CN2C(=O)c3ccccc3C2=O)cc1C(=O)NC1CC(C)(C)NC(C)(C)C1	ERAP1 inh 49
COc1ccc(S(=O)(=O)N(C)C[C@@H]2OCCCC[C@H](C)Oc3ccc(NC(=O)C4CCCCC4)cc3C(=O)N([C@H](C)CO)C[C@H]2C)cc1	none (no result: PDI inh, HDAC3 inh)
O=C(/C=C/c1ccc(-c2ccc(F)cc2)o1)N1CCCC1	SIRT5 inh 21.0
C[C@H](CO)N1C[C@H](C)[C@H](CN(C)Cc2ccc(Oc3ccccc3)cc2)Oc2ccc(NC(=O)Cc3ccccc3)cc2C1=O	SIRT5 inh 43 (no result: PDI inh, HDAC3 inh)
COc1ccc(S(=O)(=O)Nc2ccc3c(c2)C(=O)N([C@H](C)CO)C[C@@H](C)[C@@H](CN(C)S(=O)(=O)c2ccc(F)cc2)OCCCC[C@H](C)O3)cc1	none (no result: PDI inh, HDAC3 inh)
Cc1ccc(S(=O)(=O)N[C@@H]2C=C[C@H](CC(=O)N3CCN(c4ccccc4)CC3)O[C@@H]2CO)cc1	SIRT5 inh 25 (no result: PDI inh, HDAC3 inh)
COc1ccc(S(=O)(=O)N(C)C[C@@H]2OCCCC[C@@H](C)Oc3ccc(NS(=O)(=O)c4ccc(F)cc4)cc3C(=O)N([C@H](C)CO)C[C@@H]2C)cc1	none (no result: PDI inh, HDAC3 inh)
C/C(N)=C(/C#N)C(=O)CSc1nnc(Nc2ccccc2)s1	SIRT5 inh 18
O=C(O)c1ccc(COc2ccc([N+](=O)[O-])cc2)o1	SIRT5 inh 19
C[C@H](CO)N1C[C@H](C)[C@H](CN(C)C(=O)CCCN(C)C)OCCCC[C@H](C)Oc2ccc(NS(=O)(=O)c3ccc(F)cc3)cc2C1=O	none (no result: PDI inh, HDAC3 inh)
Cc1ccc(/C=N/NC(=O)C[n+]2ccccc2)o1	SIRT5 inh 21
O=C(c1cccc(Cl)c1)C1CCCN(C(=O)c2ccc3c(c2)OCO3)C1 (stereo not drawn)	none
C=CCOC(=O)[C@@H]1[C@H]2C(=O)O[C@H](c3ccccc3)[C@H](c3ccccc3)N2[C@H](c2ccc(OCCOC(=O)[C@@H]3C[C@@H]4C(=O)N[C@@H](Cc5ccccc5)C(=O)N4[C@@H]3c3ccc(O)cc3)cc2)[C@@]12C(=O)Nc1ccc(I)cc12	SIRT5 inh 19 (no result: PDI inh, HDAC3 inh)
CC(=O)Nc1ccc(NC(=O)C(C)OC(=O)CC2CCCCC2)cc1 (stereo not drawn)	none
Cc1ccc(N2CC(C(=O)Nc3ccc(S(=O)(=O)Nc4nccs4)cc3)CC2=O)cc1C (stereo not drawn)	SIRT5 inh 18.1
CC(C)Cc1nnc(NC(=O)CCC(=O)N2CCN(c3ccc([N+](=O)[O-])cc3)CC2)s1	none
CCC(C(=O)NCCCN1CC(C)CC(C)C1)n1nc(C)c2sc3ccccc3c2c1=O (stereo not drawn)	SIRT5 inh 31
Cc1ccc(S(=O)(=O)N(C)C)cc1NC(=O)CSc1nnnn1-c1ccc(O)cc1	none
CCN(CC)S(=O)(=O)c1ccc(NC(=S)NC(=O)CC(C)C)cc1	SIRT5 inh 33
Cn1cc(Br)c(C(=O)Nc2c(F)c(F)c(F)c(F)c2F)n1	SIRT5 inh 21
COc1ccc(-n2nnc3c(=O)n(CC(=O)N4CCCC4)cnc32)cc1	none (no result: ERAP1 inh, ERp5 inh, SIRT5 inh)
C[C@@H]1CN([C@@H](C)CO)C(=O)c2cc(NC(=O)Cc3cn(C)c4ccccc34)ccc2O[C@@H]1CN(C)Cc1ccc(Oc2ccccc2)cc1	SIRT5 inh 19 (no result: PDI inh, HDAC3 inh)
CC(C)N(C(=O)[C@H]1C[C@H](CC(=O)NCc2ccco2)C(=O)N2CCc3c([nH]c4cc(CCC(=O)N(C)C)ccc34)[C@]12C)C(C)C	SIRT5 inh 30 (no result: HDAC3 inh)
C[C@@H]1CN([C@H](C)CO)C(=O)Cc2cc(NS(=O)(=O)c3cn(C)cn3)ccc2O[C@H]1CN(C)C(=O)Nc1ccccc1	none (no result: PDI inh, HDAC3 inh)
